Experimental findings from ChEMBL document CHEMBL1157539, “Thousands of chemical starting points for antimalarial lead identification” (Nature, 2010) are described below.

This assay has as its system Plasmodium falciparum. Put plainly: GSK_TCMDC: Inhibition of Plasmodium falciparum 3D7 in whole red blood cells, using parasite LDH activity as an index of growth. Test compounds present at 2uM. Type of assay: functional.
As to `CC(C)COc1cc(C(=O)Nc2cnc3ccccc3c2)ccc1[N+](=O)[O-]`, the Inhibition is 97%. The result for `O=C(CCN(Cc1ccco1)c1nc(-c2ccc(F)cc2)nc2ccccc12)NC1CC1` reads 94%; that for `CCOc1cc(C)ccc1N1CCN(CCN2CCC(NC(=O)c3ccc(-c4ccc(C#N)cc4)cc3)CC2)CC1`, 84%. Take `Fc1ccc2c(NN=Cc3ccc(Cl)cc3)ccnc2c1`: the Inhibition is listed as 100%. The result for `CC1(C)CN(CCC2CCC(NC(=O)/C=C/c3ccccc3F)CC2)Cc2ccc(C#N)cc21.Cl` (stereo not given) reads 89%. The result for `CCC[C@@H]([C@@H](CC1CCC(C)CC1)C(=O)N[C@@H](CCCCNC(=O)c1ccccn1)C(=O)Nc1nccs1)N(O)C=O` (stereo not given in full) reads 100%; that for `CCCC(C)NC(=O)C(N)Cc1cccc(I)c1.O=C(O)C(F)(F)F` (stereo not given), 95%; that for `FC(F)(F)c1cccnc1N1CCC(Nc2nc3cc(Cl)ccc3[nH]2)CC1`, 93%. Compound `O=C(Nc1ccc(Cl)cc1F)NC1CCN(CCCCCNC(=O)C2CC2c2ccc(Cl)c(Cl)c2)CC1` (stereo not given) returned an Inhibition of 100%. In the case of `CC(C)N1CCN(C(CN2CCN(CCCOc3cccc(-c4ccccc4)c3)CC2)c2ccc(F)cc2)CC1.Cl` (stereo not given) it was 100%; in that of `CCN(CC)CCCOC(=O)c1ccc2c(c1)-c1ccc(C(=O)OCCCN(CC)CC)c3cccc-2c13.Cl`, 98%; in that of `COCCN(C(=O)Cc1cccs1)C(C(=O)NCc1ccc(OC)cc1)c1ccc(C(C)C)cc1` (stereo not given), 96%.

Turning to `COc1cc(F)c2ncc(Cl)c([C@@H](O)CN3CCC(NCc4cc5c(cn4)OCCO5)CC3)c2c1.Cl`, the Inhibition worked out at 100%. For the compound `Cl.FC(F)(F)c1cc(CNCCCNc2nc3ccncc3[nH]2)ccc1Cl`, the Inhibition came to 99%.

`CCOc1ccc2c(=NN=Cc3cccc(OC)c3)cc(C)[nH]c2c1`: the Inhibition was found to be 97%. The result for `Cc1cccc2nc(-c3ccc(-c4ccc(NC(=O)c5cncn5C)cc4)s3)[nH]c12` reads 100%; that for `Cc1cc2nc(-c3ccc(C(=O)NCc4cccc(F)c4)cc3)[nH]c2cc1C`, 91%. The result for `COCC(=O)Nc1nc2ccccc2[nH]1` reads 98%. The compound `COc1cc(OC)cc(-c2nnc(Sc3ccc(C#N)c([N+](=O)[O-])c3)n2C)c1` came in with an Inhibition of 95%. For the compound `CN(C)CCCOc1ccc(CN2CC[C@H](NC(=O)c3ccc(Cl)c(Cl)c3)C2)cc1Br.O=C(O)C(F)(F)F`, the Inhibition was 100%. In turn, `Cc1onc(-c2ccccc2)c1-c1nc(NCc2ccccc2Cl)no1` yielded an Inhibition of 99%. For the compound `O=C(Nc1ccc(Cl)cc1)Nc1ccc(OCC(O)CN2CCCCC2)cc1` (stereo not given), the Inhibition turned out to be 83%.

Compound `CCCc1ccc(NC(=O)c2cccc(CN3CCCN(Cc4cccc(C#N)c4)CC3)c2)cc1.O=C(O)C(F)(F)F` yielded an Inhibition of 85%. In the case of `CCNc1cc(C(=O)N[C@@H](Cc2ccco2)[C@H](O)CNC2CCCCC2)cc(N2CCCCS2(=O)=O)c1.Cl` it was 91%; in that of `CC(CN(C)C)Oc1ccc2nc(-c3cccc(OCc4ccccc4)c3)[nH]c2c1C#N` (stereo not given), 100%; in that of `CCC(C)(C)n1c(C)cc2c3c(N)nc(N)nc3ccc21`, 97%. `Cc1cc(C(=O)CN2C(=O)NC(C)(c3cccc4ccccc34)C2=O)c(C)n1Cc1ccco1` (stereo not given) gave an Inhibition of 90%. The result for `C=CCn1c(Cc2ccccc2)nnc1Sc1ccc(C#N)c([N+](=O)[O-])c1` reads 86%; that for `CCOC(=O)c1ccc(NC(=O)Nc2ccc(-c3cccc(-c4nc5cccc(C)c5[nH]4)c3)cc2)cc1`, 100%. The result for `NCC1CCCN1Cc1cccc(-c2ccc(-c3nc4ccccc4[nH]3)s2)c1.O=C(O)C(F)(F)F` (stereo not given) reads 99%; that for `CCCOc1cc(NC(=O)Nc2ccnc3ccccc23)cc(OCCC)c1.Cl`, 100%. Take `CC1(C)CCNc2cc(NC(=O)c3ccc(-c4ncccc4C(F)(F)F)cc3)ccc21.Cl`: the Inhibition is 97%. In the case of `Cc1cccc2nc(-c3cccc(-c4cccc(NC(=O)NCc5ccccc5)c4)c3)[nH]c12` it was 94%; in that of `CN(C)Cc1cccc(-c2ccc(NC(=O)c3ccc4c(=O)n(CCN5CCCCC5)cnc4c3)cc2)c1`, 100%; in that of `Cl.N#Cc1cccc(NC(=O)Nc2ccc3c(c2)CCN(C2CCC2)CC3)c1`, 91%.

Compound `CS(=O)(=O)N(c1ccccc1)c1cc(C(=O)N[C@@H](Cc2ccccc2)[C@H](O)CNC2CCCCC2)cc(N2CCCC2=O)c1` came in with an Inhibition of 100%. In the case of `CCN(CC)CCNC(=O)c1ccc(NC(=O)c2cn(-c3ccccc3)nc2-c2cccs2)cc1` it was 100%; in that of `N#Cc1ccc(N/C(=N\c2ccccc2Br)N(C2CCCCC2)C2CCCCC2)c(O)c1`, 99%; in that of `CCN1CCN(Cc2c(O)ccc3c(=O)c(Oc4cc(C)cc(C)c4)c(C(F)(F)F)oc23)CC1`, 96%. In the case of `Cc1cc(Nc2cccc(C(F)(F)F)c2)nc(Nc2cccc(C(F)(F)F)c2)n1` it was 100%.

A word on the Inhibition: it is the drop in the measured response relative to a control, in per cent. A lower Inhibition goes with little suppression.
